Source: PubChem (National Center for Advancing Translational Sciences (NCATS))
KDM5B inh = blocks human KDM5B histone demethylase activity; Q9UGL1; KDM5B demethylase, FDH-coupled NADH fluorescence (FDH is formaldehyde dehydrogenase); Potency, µM (highest dose often 57.7 µM), actives largely listed as inhibitors; hit rate 2.6% among 220,000; active = well fitted inhibition curve with a large enough effect; inconclusive = small, poorly fitted or top-dose-only effect; inactive = no such curve, though single readings can be large or run the other way; note: potency is the fitted concentration of half-maximal effect; 0% is about no effect; nearly all actives have a fitted effect of over 70% in size
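Inhibition is measured as reduced NADH fluorescence generation from FDH coupling to formaldehyde release. Truncated KDM5BΔAP at 200 nM final acts on H3K4me3 peptide (12.5 µM in substrate mix) in pH 7.5 HEPES buffer with Tween-20, 30 min, room temperature.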
IP6K1 inhibitor = IP6K1 kinase inhibition; IP6K1 kinase, ADP-Glo luminescence, 2 h; stronger effect = lower value; hit rate 0.81% among 140,000; Q92551; activity change, % (series mostly up to about 58 µM); in the data active = activity change below about -25%; note: % is set by controls: 0 for no effect and ±100 for the full control effect
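ADP-Glo luminescence measures ADP made by human IP6K1 during a 2 h RT reaction with ATP/IP6 (mix at 1.3 mM/130 uM); top library doses 57.5 and 19.1 uM final.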
Starred values were filed as active, the others as inactive; [ ] = another dose, or the depositor's remark. Compounds with a hit are over-represented: about 2.7% of the library has one in this group of screens.

How did O=C(NC1CCN(Cc2cccc(-c3ccc(F)c(F)c3)c2)CC1)c1ccccc1F do in these assays?
IP6K1 inhibitor: -0.7

Results for CN(CC(O)COC(CCl)CCl)S(=O)(=O)O (configuration not stated) ?
KDM5B inh: inactive

Results for COc1ccccc1CC(=O)NC1CCN(c2cc(-c3ccccc3)[nH]n2)C1 (configuration not stated) ?
KDM5B inh: 15.8µM*; IP6K1 inhibitor: 2.1

How did Oc1ccc(-c2cc3c(cn2)CN(Cc2ccccc2)CCN3)cc1F do in these assays?
KDM5B inh: inconclusive; IP6K1 inhibitor: -18.2

What do the screens show for `CNc1ccc(OC2CCN(C(=O)CCc3nc4ccccc4[nH]3)C2)nc1` (configuration not stated)?
KDM5B inh: 28.2µM*; IP6K1 inhibitor: 25.6

What do the screens show for `COc1cccc(-c2ccc3c(n2)CNC(=O)CO3)c1`?
KDM5B inh: 31.6µM*; IP6K1 inhibitor: 10.9

How did CNC(=O)c1cc(-c2cccc(NC(C)=O)c2)cc2c1OCCN2Cc1cccnc1 do in these assays?
KDM5B inh: inconclusive; IP6K1 inhibitor: 5.1

How did Cc1cn2nc(C(=O)N3CCSCC3)cc2c(N(C)Cc2ccccc2)n1 do in these assays?
KDM5B inh: inconclusive; IP6K1 inhibitor: 0.0

How did CC(Sc1ncnc2nc[nH]c12)C(=O)NCCc1c[nH]c2ccc(Cl)cc12 (configuration not stated) do in these assays?
KDM5B inh: inactive

What do the screens show for `CCN(C)C(=O)CCc1c(C)nn(-c2ccccc2)c1Oc1ccccc1F`?
KDM5B inh: 14.1µM*; IP6K1 inhibitor: -5.9

How did Cc1ccc(C(=O)NCCN2CCCC2)cc1 do in these assays?
KDM5B inh: inactive

Results for O=C(Nc1ccc(Cl)cc1)c1nc2c(o1)CCN(Cc1ccc3cn[nH]c3c1)CC2 ?
KDM5B inh: 35.5µM*; IP6K1 inhibitor: 1.6

What do the screens show for `COCc1ccccc1CNC(=O)NC(c1ccccc1)c1ccccc1`?
KDM5B inh: inactive

Results for CCc1ccc(NC(=O)CN(c2cc(C)cc(C)c2)S(=O)(=O)c2c(C)[nH]c(=O)[nH]c2=O)cc1 ?
KDM5B inh: inactive[11.5 µM]; IP6K1 inhibitor: -14.6

What do the screens show for `Cn1c(=O)c2c(nc(SCc3ccc(F)cc3)n2Cc2ccccc2)n(C)c1=O`?
KDM5B inh: inactive

How did COc1ccc(CCc2nc3nccc(-c4ccc(OC)c(OC)c4)n3n2)cc1 do in these assays?
KDM5B inh: 28.2µM*; IP6K1 inhibitor: 3.6

How did CCOc1ccccc1NC(=O)c1cc2c(s1)-c1ccccc1S(=O)(=O)C2 do in these assays?
KDM5B inh: inactive

How did CSCC[C@@H]1NC(=O)c2cc(NC(=O)c3cc(-c4cccnc4)n[nH]3)ccc2NC1=O do in these assays?
KDM5B inh: inconclusive; IP6K1 inhibitor: -12.7

How did O=C(Nc1ccccc1Oc1ccccc1)c1ccoc1 do in these assays?
KDM5B inh: inactive

Results for Cc1ccccc1C(=O)NCc1ccnc2[nH]ccc12 ?
KDM5B inh: inconclusive; IP6K1 inhibitor: 8.3

Results for Cc1cc(C)cc(-c2ccc(CN3CCCC(NC(=O)c4ccccc4F)C3)cc2)c1 (configuration not stated) ?
IP6K1 inhibitor: 6.7

Results for CCc1ccc(CN2CCCC(CNC(=O)c3cccc(OC)c3OC)C2)o1 (configuration not stated) ?
KDM5B inh: inactive; IP6K1 inhibitor: 11.3

Results for C=CCNC(=O)CN1CCN(c2ccnc3c(F)ccc(F)c23)CC1 ?
KDM5B inh: inactive

How did Cc1cn2nc(C(=O)NCc3ccc(C(F)(F)F)cc3)cc2c(N2CCCC2)n1 do in these assays?
KDM5B inh: 28.2µM*; IP6K1 inhibitor: 8.0

Results for Cc1[nH]c(/C=C2\C(=O)Nc3ccc(S(=O)(=O)N(C)c4cccc(Cl)c4)cc32)c(C)c1C(=O)N1CCN(C)CC1 ?
IP6K1 inhibitor: 15.3

How did O=C(Nc1ccc(F)cc1)c1cc2n(n1)CC(c1ccc3c(c1)OCO3)OC2 (configuration not stated) do in these assays?
KDM5B inh: inconclusive; IP6K1 inhibitor: -4.3

Results for N#Cc1ncn(Cc2coc(-c3ccc(Cl)cc3)n2)n1 ?
KDM5B inh: inactive

Results for Cc1nc2cc(NC(=O)COc3ccccc3C)ccc2o1 ?
KDM5B inh: inactive

How did Cc1ccc(NC(=O)Cn2ccn3nc(-c4ccc(F)cc4)c(CO)c3c2=O)cc1 do in these assays?
KDM5B inh: 22.4µM*; IP6K1 inhibitor: -1.8

What do the screens show for `COc1cncc(N2CC3(COCC(=O)N(Cc4cccc(OC(F)(F)F)c4)C3)C2)c1`?
KDM5B inh: 28.2µM*; IP6K1 inhibitor: 4.3

How did COCCNC(=O)c1nc(-c2ccc(F)cc2)c2ccccn12 do in these assays?
KDM5B inh: 39.8µM*; IP6K1 inhibitor: 18.1

How did O=C(O)CCC(=O)N1CCN(C2CCNCC2)C(=O)C1 do in these assays?
KDM5B inh: inactive; IP6K1 inhibitor: 25.0

What do the screens show for `Cc1ccc(-c2cc3c(=O)n(CCNC(=O)c4ccc5cc[nH]c5c4)ccn3n2)cc1C`?
KDM5B inh: 35.5µM*; IP6K1 inhibitor: -5.4

What do the screens show for `Cn1ccc(NC(=O)C2(C)CCc3cnc(NCc4ccccc4)nc32)n1` (configuration not stated)?
KDM5B inh: 35.5µM*; IP6K1 inhibitor: -2.6

Results for CC(=O)N1CCCN(c2ncnc3c2CN(C2CCCNCC2)C(=O)CN3C)CC1 (configuration not stated) ?
KDM5B inh: inactive; IP6K1 inhibitor: -15.8

Results for COc1ccc(CNC(=O)CNC(=O)c2ccc(-c3cnc4ccccc4c3)cc2)cc1 ?
IP6K1 inhibitor: 8.4

Results for COCc1ccc2c(c1)c(OC(C)(C)C(=O)Nc1ccccn1)nn2CCC(C)C ?
KDM5B inh: inactive; IP6K1 inhibitor: 2.9

Results for CN(C)C[C@@H]1CN(Cc2cccnc2)C[C@H]1NC(=O)c1ccccc1Cl ?
KDM5B inh: inactive; IP6K1 inhibitor: 21.8

How did COc1ccc(C(=O)N2CCC(N3CCNC3=O)CC2)cc1 do in these assays?
KDM5B inh: 89.1µM*; IP6K1 inhibitor: -21.9

Results for COc1ccc(Cn2c(=O)c(C(=O)NCc3cccc(Cl)c3)nc3cccnc32)cc1 ?
IP6K1 inhibitor: 21.7

Results for Cc1ccc(OC(C)C(=O)NCCc2c[nH]c3ccccc23)cc1 (configuration not stated) ?
KDM5B inh: inactive

How did O=C(O)C1C2CCC(CC2)C1C(=O)NCCCN1CCOCC1 (configuration not stated) do in these assays?
KDM5B inh: inactive

How did Cc1cc2cc(-c3c(C)noc3C)nc(-c3ccc(CO)cc3)c2o1 do in these assays?
KDM5B inh: inconclusive; IP6K1 inhibitor: -18.0

Results for Fc1ccc(-c2noc([C@@H]3Cc4nc[nH]c4CN3Cc3cc4ccccc4o3)n2)cc1Cl ?
KDM5B inh: 28.2µM*; IP6K1 inhibitor: 11.6

What do the screens show for `O=C(O)CCS(=O)(=O)Cc1cccc(Br)c1`?
KDM5B inh: inactive

What do the screens show for `N#Cc1ccc(-c2ccc(OC(=O)CCC(=O)c3cccs3)cc2)cc1`?
KDM5B inh: inactive

What do the screens show for `Cc1ccc(-c2ccc3nnc(CNC(=O)Cc4ccsc4)n3n2)cc1C`?
KDM5B inh: inconclusive; IP6K1 inhibitor: 0.2

Results for Cc1noc(-c2cccn3c(CNC(=O)c4ccc(C(C)(C)C)cc4)nnc23)n1 ?
KDM5B inh: inconclusive; IP6K1 inhibitor: 5.2

What do the screens show for `CCc1nc2nccc(-c3cccc(OC)c3)n2n1`?
KDM5B inh: 25.1µM*; IP6K1 inhibitor: -1.1
